# Active and inactive are the calls of the source. Rule for the calls: active = hit-call score of the fitted dose curve at least 0.9, where 1 is the maximum; inactive = score below 0.9.
# Tests used:
# [1] = target: CCAAT/enhancer-binding protein beta (Homo sapiens) (UniProt P17676); experiment: ATG_C_EBP_CIS: Attagene CIS-FACTORIAL HepG2 Assay for human CCAAT/Enhancer Binding Protein (C/EBP) beta (AID 2282927); details: HepG2 Attagene cis-factorial transcription factor reporter; actives raise or lower the signal
# How it was run: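 Chemical-treated HepG2 cells (24 h) bearing cis-regulated reporter constructs were processed for total RNA, then reverse transcription, PCR amplification, fluorescent primer extension and fragment analysis; gain- and loss-of-signal were fitted against DMSO.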
# [2] = ATG_CMV_CIS: Attagene CIS-FACTORIAL HepG2 Assay for human CMV (Internal Marker) (AID 2282928); details: HepG2 CMV promoter reporter, transcription factor profiling; actives raise or lower the signal;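 note: endpoint acts as a background internal control marker rather than a target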
# How it was run: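 Fluorescence intensity of RT-PCR-derived reporter fragments, resolved by capillary electrophoresis, gives the signal. HepG2 liver cells bearing transfected cis-element reporters were treated 24 h; activity in either direction was fit relative to DMSO-treated controls.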
# [3] = ATG_AP_1_CIS: Attagene CIS-FACTORIAL HepG2 Assay for human Activator Protein 1 (AP-1) (AID 2282931); details: HepG2 Attagene cis-factorial AP-1 reporter mRNA; actives raise or lower the signal
# How it was run: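 HepG2 cells transiently transfected with cis-element-driven reporter transcription units, dosed for 24 hours. Reporter mRNA measured by RT-PCR, 6-FAM labelling, HpaI digestion and capillary electrophoresis. Bidirectional fitting against DMSO baseline.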
# [4] = ATG_AP_2_CIS: Attagene CIS-FACTORIAL HepG2 Assay for human Activator Protein 2 (AP-2) (AID 2282932); details: HepG2 AP-2 cis-reporter, Attagene transcription factor profiling; actives raise or lower the signal
# How it was run: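 Cells (HepG2) transfected with promoter-driven reporter constructs, treated 24 h. Total RNA reverse-transcribed, reporter cDNA PCR-amplified, FAM-labelled by primer extension, digested, resolved by capillary electrophoresis. Activity fitted both directions versus DMSO.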
# [5] = ATG_BRE_CIS: Attagene CIS-FACTORIAL HepG2 Assay for human Bone Morphogenetic Protein (BMP) Response Element (BRE) (AID 2282933); details: HepG2 BMP response element reporter, Attagene transcription factor profiling; actives raise or lower the signal
# How it was run: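 Endogenous transcription factor activity at a BMP response element was monitored in transfected HepG2 cells 24 h after dosing. Fluorescent RT-PCR products were resolved by capillary electrophoresis, and activity was fitted in both directions versus DMSO.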
# [6] = ATG_E_Box_CIS: Attagene CIS-FACTORIAL HepG2 Assay for human Enhancer Box (E-box) (AID 2282936); details: HepG2 E-box cis-reporter transcription, actives raise or lower the signal
# How it was run: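 Endogenous transcription factor activity was sensed in human HepG2 liver cells through transfected cis-promoter reporter units. After 24 h of dosing, total RNA was reverse-transcribed and reporter cDNA resolved by capillary electrophoresis.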
# [7] = ATG_M_61_CIS: Attagene CIS-FACTORIAL HepG2 Assay for M61 Transcription Factor (Internal Marker) (AID 2282937); details: HepG2 Attagene CIS-FACTORIAL M61 internal marker reporter; actives raise or lower the signal
# How it was run: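 HepG2 cells transiently transfected with multiplexed cis-promoter reporter units reporting endogenous transcription factor activity, measured 24 h after dosing. Reporter mRNA quantified by RT-PCR and capillary electrophoresis; bidirectional fit against DMSO baseline.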
# [8] = ATG_EGR_CIS: Attagene CIS-FACTORIAL HepG2 Assay for human Early Growth Response 1 (EGR1) (AID 2282938); details: HepG2 Attagene CIS-FACTORIAL EGR reporter mRNA; actives raise or lower the signal
# How it was run: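 HepG2 cells transiently transfected with cis-element-driven multiplexed reporter units, dosed for 24 h. EGR1-element reporter mRNA quantified by RT-PCR, 6-FAM labelling, HpaI digestion and capillary electrophoresis; bidirectional fit versus DMSO.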
# [9] = ATG_Ets_CIS: Attagene CIS-FACTORIAL HepG2 Assay for human Erythroblast Transformation Specific (ETS) (AID 2282941); details: HepG2 ETS cis-reporter transcription, actives raise or lower the signal
# How it was run: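 Multiplexed reporter transcript profiling: HepG2, 24 h treatment, total RNA to cDNA, PCR, 6-FAM labelling, HpaI cut, capillary electrophoresis. Gain- or loss-of-signal fitted against DMSO.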
# [10] = ATG_FoxO_CIS: Attagene CIS-FACTORIAL HepG2 Assay for human Forkhead box O (FoxO) (AID 2282943); details: HepG2 Attagene cis-reporter, FoxO element, mRNA; actives raise or lower the signal
# How it was run: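 24 h chemical exposure, HepG2 with transient cis-MRTU transfection. RNA extraction, oligo(dT) RT, reporter-specific PCR, primer-extension labelling, HpaI digestion, CE fragment analysis; bidirectional fit, DMSO baseline.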
# [11] = ATG_GATA_CIS: Attagene CIS-FACTORIAL HepG2 Assay for human GATA Binding Protein (AID 2282944); details: HepG2 GATA cis-element reporter, Attagene multiplex mRNA; actives raise or lower the signal
# How it was run: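 Endogenous transcription factor activity was captured through cis-promoter-driven reporters in transfected HepG2 cells. After 24 h exposure, reporter transcripts were quantified by RT-PCR with fluorescent capillary electrophoresis, and responses fitted both directions against DMSO.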
# [12] = ATG_ISRE_CIS: Attagene CIS-FACTORIAL HepG2 Assay for human Interferon Regulatory Factor 1 (IRF1) binding to an Interferon-Stimulated Response Element (ISRE) (AID 2282948); details: HepG2 ISRE cis-reporter (Attagene), mRNA transcription readout; actives raise or lower the signal
# How it was run: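 Signal reflects induction or loss of ISRE-linked reporter mRNA in transiently transfected HepG2 cells after a 24 h treatment, detected by fluorescent RT-PCR fragments on capillary electrophoresis and normalised to DMSO.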
# [13] = ATG_M_06_CIS: Attagene CIS-FACTORIAL HepG2 Assay for M06 Transcription Factor (Internal Marker) (AID 2282950); details: HepG2 Attagene CIS-FACTORIAL M06 internal marker reporter; actives raise or lower the signal
# How it was run: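 Steps: transfect HepG2 with multiplexed cis-element reporter constructs; dose chemical 24 h; extract RNA with DNase treatment; reverse-transcribe, PCR-amplify, 6-FAM label, HpaI digest; separate fragments by capillary electrophoresis. Activity fitted both directions versus DMSO.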
# [14] = ATG_MRE_CIS: Attagene CIS-FACTORIAL HepG2 Assay for human Metal Responsive Element (MRE) (AID 2282954); details: HepG2 MRE cis-reporter transcription, Attagene multiplex; actives raise or lower the signal
# How it was run: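 Cells were transfected with cis-promoter reporter transcription units, then dosed for 24 h. RNA was reverse-transcribed, amplified, fluorescently labelled and resolved by capillary electrophoresis, and activity was fitted in both directions relative to DMSO.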
# [15] = target: Paired box protein Pax-6 (Homo sapiens) (UniProt P26367); experiment: ATG_Pax6_CIS: Attagene CIS-FACTORIAL HepG2 Assay for human Paired Box 6 (PAX6) (AID 2282956); details: HepG2 CIS-FACTORIAL PAX6 reporter transcription, RNA readout; actives raise or lower the signal
# How it was run: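 Values derive from bidirectional curve fitting of reporter mRNA signal relative to DMSO. HepG2 cells bearing transfected cis-regulated MRTUs were exposed for 24 h; transcripts were read by RT-PCR and capillary electrophoresis.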
# [16] = target: Transcription factor Sp1 (Homo sapiens) (UniProt P08047); experiment: ATG_Sp1_CIS: Attagene CIS-FACTORIAL HepG2 Assay for human Specificity Protein 1 (Sp1) (AID 2282961); details: HepG2 Sp1 cis-reporter transcription, actives raise or lower the signal
# How it was run: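 HepG2 cells transiently transfected with multiplexed cis-regulated reporter constructs, chemical exposure 24 h. Reporter mRNA quantified by RT-PCR with capillary electrophoresis; bidirectional fit relative to DMSO.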
# [17] = ATG_SREBP_CIS: Attagene CIS-FACTORIAL HepG2 Assay for human Sterol Regulatory Element Binding (SREBP) (AID 2282962); details: HepG2 Attagene cis-factorial SREBP reporter, mRNA; actives raise or lower the signal
# How it was run: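 Values derive from bidirectional curve fitting with DMSO as baseline. The underlying measurement is reporter mRNA from cis-element-regulated units in transiently transfected HepG2, quantified by RT-PCR and capillary electrophoresis after 24 h exposure.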
# [18] = target: Signal transducer and activator of transcription 3 (Homo sapiens) (UniProt P40763); experiment: ATG_STAT3_CIS: Attagene CIS-FACTORIAL HepG2 Assay for human Signal Transducer and Activator of Transcription 3 (STAT3) (AID 2282963); details: HepG2, Attagene cis-factorial STAT3 reporter transcription; actives raise or lower the signal
# How it was run: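 HepG2, MRTU-transfected, 24 h dosing. RNA → RT → PCR → FAM label → HpaI → CE. Bidirectional fit vs DMSO.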
# [19] = ATG_TAL_CIS: Attagene CIS-FACTORIAL HepG2 Assay for human TAL Basal Promoter (AID 2282966); details: HepG2 Attagene cis-factorial TAL promoter reporter; actives raise or lower the signal;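 note: background control endpoint measuring basal TAL promoter reporter mRNA not a specific factor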
# How it was run: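 Basal-promoter background-control endpoint from a multiplexed HepG2 reporter panel. Cells were exposed 24 h, then reporter mRNA was read by RT-PCR/CE fluorescence and fitted in both directions relative to DMSO.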
# [20] = target: X-box-binding protein 1 (Homo sapiens) (UniProt P17861); experiment: ATG_Xbp1_CIS: Attagene CIS-FACTORIAL HepG2 Assay for human X-box Binding Protein 1 (XBP1) (AID 2282972); details: HepG2 XBP1 cis-element reporter, Attagene multiplex; actives raise or lower the signal
# How it was run: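 Human hepatoma HepG2, cis-element reporter system, 24 h treatment; mRNA quantified by RT-PCR/CE fluorescence; fit relative to DMSO.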
# Sequence of Transcription factor Sp1 (Homo sapiens) (P08047 whole entry, looked up): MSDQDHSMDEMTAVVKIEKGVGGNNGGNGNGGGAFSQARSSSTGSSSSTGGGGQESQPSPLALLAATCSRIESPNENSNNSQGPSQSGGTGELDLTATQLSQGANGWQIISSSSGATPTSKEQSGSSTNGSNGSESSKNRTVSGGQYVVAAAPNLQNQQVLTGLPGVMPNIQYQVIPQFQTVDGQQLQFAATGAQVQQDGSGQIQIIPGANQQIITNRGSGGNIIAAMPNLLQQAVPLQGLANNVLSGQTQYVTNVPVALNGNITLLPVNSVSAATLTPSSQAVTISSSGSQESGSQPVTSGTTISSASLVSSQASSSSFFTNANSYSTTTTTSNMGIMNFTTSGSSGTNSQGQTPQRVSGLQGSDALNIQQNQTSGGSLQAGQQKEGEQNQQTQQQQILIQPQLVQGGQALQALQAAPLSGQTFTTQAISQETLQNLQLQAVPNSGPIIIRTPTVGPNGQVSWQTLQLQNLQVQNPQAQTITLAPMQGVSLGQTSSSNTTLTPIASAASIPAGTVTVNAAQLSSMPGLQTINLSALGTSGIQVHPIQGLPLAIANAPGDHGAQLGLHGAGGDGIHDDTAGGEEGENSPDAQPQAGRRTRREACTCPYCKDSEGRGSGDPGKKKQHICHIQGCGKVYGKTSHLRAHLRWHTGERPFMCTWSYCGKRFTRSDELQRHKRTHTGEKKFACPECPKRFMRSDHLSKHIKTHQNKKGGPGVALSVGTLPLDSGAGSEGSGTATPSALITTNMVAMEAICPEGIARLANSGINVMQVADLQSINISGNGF
# Sequence of X-box-binding protein 1 (Homo sapiens) (P17861 whole entry, looked up): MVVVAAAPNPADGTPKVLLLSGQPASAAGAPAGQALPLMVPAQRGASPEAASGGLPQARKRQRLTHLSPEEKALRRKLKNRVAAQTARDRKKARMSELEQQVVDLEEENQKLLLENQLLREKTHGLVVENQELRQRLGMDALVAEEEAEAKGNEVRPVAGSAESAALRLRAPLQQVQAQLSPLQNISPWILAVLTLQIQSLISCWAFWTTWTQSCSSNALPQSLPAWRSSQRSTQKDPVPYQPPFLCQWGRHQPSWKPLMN
# Sequence of Paired box protein Pax-6 (Homo sapiens) (P26367 whole entry, looked up): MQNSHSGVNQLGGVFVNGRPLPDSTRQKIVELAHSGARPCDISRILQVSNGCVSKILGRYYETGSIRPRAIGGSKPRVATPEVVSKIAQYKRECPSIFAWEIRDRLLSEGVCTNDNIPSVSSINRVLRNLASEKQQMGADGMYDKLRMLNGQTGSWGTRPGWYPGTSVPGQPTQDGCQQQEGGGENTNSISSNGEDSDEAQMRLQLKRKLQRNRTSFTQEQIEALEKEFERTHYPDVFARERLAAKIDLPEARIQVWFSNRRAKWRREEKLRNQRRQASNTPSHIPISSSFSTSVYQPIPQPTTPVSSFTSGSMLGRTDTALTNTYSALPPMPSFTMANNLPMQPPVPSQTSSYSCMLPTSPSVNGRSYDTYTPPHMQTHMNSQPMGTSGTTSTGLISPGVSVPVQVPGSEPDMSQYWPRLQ
# Sequence of CCAAT/enhancer-binding protein beta (Homo sapiens) (P17676 whole entry, looked up, the tested form may be a part): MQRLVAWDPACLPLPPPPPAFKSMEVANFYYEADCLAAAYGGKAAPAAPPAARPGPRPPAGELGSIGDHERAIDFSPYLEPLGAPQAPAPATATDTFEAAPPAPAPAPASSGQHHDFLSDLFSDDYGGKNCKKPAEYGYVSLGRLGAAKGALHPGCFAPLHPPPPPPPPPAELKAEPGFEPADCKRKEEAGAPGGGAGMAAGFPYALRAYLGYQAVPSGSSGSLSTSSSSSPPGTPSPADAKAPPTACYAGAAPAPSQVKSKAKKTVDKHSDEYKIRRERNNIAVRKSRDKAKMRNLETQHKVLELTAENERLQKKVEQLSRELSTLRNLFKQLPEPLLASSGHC
# Sequence of Signal transducer and activator of transcription 3 (Homo sapiens) (P40763 whole entry, looked up): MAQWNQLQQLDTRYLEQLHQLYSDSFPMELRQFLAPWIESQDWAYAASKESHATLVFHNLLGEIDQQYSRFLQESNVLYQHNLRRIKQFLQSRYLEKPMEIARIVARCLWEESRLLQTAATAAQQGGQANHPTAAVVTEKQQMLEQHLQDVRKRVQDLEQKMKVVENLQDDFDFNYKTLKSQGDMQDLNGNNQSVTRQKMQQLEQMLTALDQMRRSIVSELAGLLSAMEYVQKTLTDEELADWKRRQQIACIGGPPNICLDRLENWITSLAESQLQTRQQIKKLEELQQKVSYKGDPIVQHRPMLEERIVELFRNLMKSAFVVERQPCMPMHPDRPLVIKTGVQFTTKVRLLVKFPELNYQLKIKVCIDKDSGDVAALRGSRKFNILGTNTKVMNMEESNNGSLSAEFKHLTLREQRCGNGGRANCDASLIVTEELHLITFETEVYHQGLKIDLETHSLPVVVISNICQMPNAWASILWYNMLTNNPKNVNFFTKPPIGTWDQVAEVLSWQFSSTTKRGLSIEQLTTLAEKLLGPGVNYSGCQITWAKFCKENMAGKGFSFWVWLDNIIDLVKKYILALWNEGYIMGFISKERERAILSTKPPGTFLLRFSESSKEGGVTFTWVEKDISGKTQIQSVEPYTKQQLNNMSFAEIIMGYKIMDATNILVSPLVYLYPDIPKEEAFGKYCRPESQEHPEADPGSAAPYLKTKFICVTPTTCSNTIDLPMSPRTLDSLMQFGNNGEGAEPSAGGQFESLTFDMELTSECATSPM
smiles,measurement,setting,value
CCCN[C@H]1CCc2nc(N)sc2C1,outcome,[1],inactive
same,outcome,[2],inactive
same,outcome,[3],inactive
same,outcome,[4],inactive
same,outcome,[5],inactive
same,outcome,[6],inactive
same,outcome,[7],inactive
same,outcome,[8],inactive
same,outcome,[9],inactive
same,outcome,[10],inactive
same,outcome,[11],inactive
same,outcome,[12],inactive
same,outcome,[13],inactive
same,outcome,[14],inactive
same,outcome,[15],inactive
same,outcome,[16],inactive
same,outcome,[17],inactive
same,outcome,[18],inactive
same,outcome,[19],inactive
same,outcome,[20],inactive
COCCCN,outcome,[1],inactive
same,outcome,[2],inactive
same,outcome,[3],inactive
same,outcome,[4],inactive
same,outcome,[5],inactive
same,outcome,[6],inactive
same,outcome,[7],inactive
same,outcome,[8],inactive
same,outcome,[9],inactive
same,outcome,[10],inactive
same,outcome,[11],inactive
same,outcome,[12],inactive
same,outcome,[13],inactive
same,outcome,[14],inactive
same,outcome,[15],inactive
same,outcome,[16],inactive
same,outcome,[17],inactive
same,outcome,[18],inactive
same,outcome,[19],inactive
same,outcome,[20],inactive
CC/C=C\CC/C=C/C(OCC)OCC,outcome,[1],inactive
same,AC50,[2],150 µM (active)
same,outcome,[3],inactive
same,outcome,[4],inactive
same,outcome,[5],inactive
same,outcome,[6],inactive
same,outcome,[7],inactive
same,outcome,[8],inactive
same,AC50,[9],100 µM (active)
same,outcome,[10],inactive
same,outcome,[11],inactive
same,AC50,[12],142 µM (active)
same,outcome,[13],inactive
same,AC50,[14],136 µM (active)
same,outcome,[15],inactive
same,outcome,[16],inactive
same,outcome,[17],inactive
same,outcome,[18],inactive
same,outcome,[19],inactive
same,outcome,[20],inactive
Oc1cccc2ccccc12,outcome,[1],inactive
same,AC50,[2],100 µM (active)
same,outcome,[3],inactive
same,outcome,[4],inactive
same,outcome,[5],inactive
same,outcome,[6],inactive
same,outcome,[7],inactive
same,outcome,[8],inactive
same,outcome,[9],inactive
same,outcome,[10],inactive
same,outcome,[11],inactive
same,outcome,[12],inactive
same,outcome,[13],inactive
same,outcome,[14],inactive
same,outcome,[15],inactive
same,outcome,[16],inactive
same,outcome,[17],inactive
same,outcome,[18],inactive
same,outcome,[19],inactive
same,outcome,[20],inactive
F[B-](F)(F)F,outcome,[1],inactive
same,outcome,[2],inactive
same,outcome,[3],inactive
same,outcome,[4],inactive
same,outcome,[5],inactive
same,outcome,[6],inactive
same,outcome,[7],inactive
same,outcome,[8],inactive
same,outcome,[9],inactive
same,outcome,[10],inactive
same,outcome,[11],inactive
same,outcome,[12],inactive
same,outcome,[13],inactive
same,outcome,[14],inactive
same,outcome,[15],inactive
same,outcome,[16],inactive
same,outcome,[17],inactive
same,outcome,[18],inactive
same,outcome,[19],inactive
same,outcome,[20],inactive
O=C(O)/C=C/C(=O)O,outcome,[1],inactive
same,outcome,[2],inactive
same,outcome,[3],inactive
same,outcome,[4],inactive
same,outcome,[5],inactive
same,outcome,[6],inactive
same,outcome,[7],inactive
same,outcome,[8],inactive
same,outcome,[9],inactive
same,outcome,[10],inactive
same,outcome,[11],inactive
same,outcome,[12],inactive
same,outcome,[13],inactive
same,outcome,[14],inactive
same,outcome,[15],inactive
same,outcome,[16],inactive
same,outcome,[17],inactive
same,outcome,[18],inactive
same,outcome,[19],inactive
same,outcome,[20],inactive
CC(C)CC(=O)O,outcome,[1],inactive
same,outcome,[2],inactive
same,outcome,[3],inactive
same,outcome,[4],inactive
same,outcome,[5],inactive
same,outcome,[6],inactive
same,outcome,[7],inactive
same,outcome,[8],inactive
same,outcome,[9],inactive
same,outcome,[10],inactive
same,outcome,[11],inactive
same,outcome,[12],inactive
same,outcome,[13],inactive
same,outcome,[14],inactive
same,outcome,[15],inactive
same,outcome,[16],inactive
same,outcome,[17],inactive
same,outcome,[18],inactive
same,outcome,[19],inactive
same,outcome,[20],inactive
